Data on six compounds can be found in PubChem BioAssay (EPA / NIEHS).

Calls of active or inactive are those of the source. Rule for the calls: active = hit-call score of the fitted dose curve at least 0.9, where 1 is the maximum; inactive = score below 0.9.

Read-out in experiment [1]: Human Leukocyte Antigen - DR isotype (HLADR), HLA-DRA (gene 3122)
Kind of experiment: BSK_BE3C_HLADR: BioMAP Diversity Plus: BE3C Assay for Human Leukocyte Antigen - DR isotype (HLADR) Biomarker Activity (AID 2283032). The following applies: primary human bronchial epithelial cells; actives raise or lower the signal. The method, boiled down:
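Cell-surface HLA-DR ELISA readout at 24 h after dosing in the BE3C primary human lung bronchial epithelial system; gain or loss of signal against DMSO, with parallel sulforhodamine B staining of total protein for overt cytotoxicity.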

Read-out in experiment [2]: Vascular cell adhesion molecule 1 (VCAM1), VCAM1 (gene 7412)
Kind of experiment: BSK_4H_VCAM1: BioMAP Diversity Plus: 4H Assay for Vascular cell adhesion molecule 1 (VCAM1) Biomarker Activity (AID 2283033).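 Note: cell-surface VCAM-1 protein measured by ELISA.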 The following applies: primary human endothelial cells (HUVEC); actives raise or lower the signal. Summed up: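 VCAM-1 ELISA read 24 h after chemical dosing of HUVEC in the BioMAP 4H system, with gain or loss of signal fitted relative to DMSO. Parallel SRB staining (560 nm) checked overt cytotoxicity.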

Read-out in experiment [3]: Interferon-gamma inducible Protein 10 (IP10), CXCL10 (gene 3627)
Description: BSK_BE3C_IP10: BioMAP Diversity Plus: BE3C Assay for Interferon-gamma inducible Protein 10 (IP10) Biomarker Activity (AID 2283034). The following applies: primary human bronchial epithelial cells; actives raise or lower the signal. The method, boiled down:
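IP-10 quantified by ELISA in human primary bronchial epithelial cell cultures at 24 hours post-dosing. Gain or loss of signal fitted relative to DMSO; parallel SRB staining assessed overt cytotoxicity.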

Read-out in experiment [4]: Monokine induced gamma interferon (MIG), CXCL9 (gene 4283)
Kind of experiment: BSK_BE3C_MIG: BioMAP Diversity Plus: BE3C Assay for Monokine induced gamma interferon (MIG) Biomarker Activity (AID 2283035). The following applies: primary human bronchial epithelial cells; actives raise or lower the signal. The method, boiled down:
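ELISA quantified MIG after 24 h exposure of primary bronchial epithelial cultures, analysed in both directions relative to DMSO. Cytotoxicity tracked in parallel cultures by sulforhodamine B staining.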

Read-out in experiment [5]: Transforming growth factor beta 1 (TGFb1), TGFB1 (gene 7040)
Kind of experiment: BSK_BE3C_TGFb1: BioMAP Diversity Plus: BE3C Assay for Transforming growth factor beta 1 (TGFb1) Biomarker Activity (AID 2283036;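 note: TGF-b1 protein level measured by ELISA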). The following applies: primary human bronchial epithelial cells; actives raise or lower the signal. Summed up: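 ELISA readout of TGF-b1 from human lung bronchial epithelial primary cells, taken 24 h post-treatment. Gain or loss of signal fitted relative to DMSO baseline, with parallel SRB staining for overt cytotoxicity.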

Read-out in experiment [6]: Plasminogen activator inhibitor-1 (PAI1), SERPINE1 (gene 5054)
Kind of experiment: BSK_BE3C_PAI1: BioMAP Diversity Plus: BE3C Assay for Plasminogen activator inhibitor-1 (PAI1) Biomarker Activity (AID 2283037). The following applies: primary human bronchial epithelial cells; actives raise or lower the signal. The method, boiled down:
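PAI-1 was measured by ELISA in human primary bronchial epithelial cultures 24 h after chemical dosing, with cytotoxicity checked by SRB total-protein staining in parallel cultures. Activity was fitted in both directions relative to DMSO.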

Read-out in experiment [7]: Urokinase-type plasminogen activator receptor (uPAR), PLAUR (gene 5329)
Description: BSK_BE3C_uPAR: BioMAP Diversity Plus: BE3C Assay for Urokinase-type plasminogen activator receptor (uPAR) Biomarker Activity (AID 2283039).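 Note: cells exposed to compound for one day before measurement.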 The following applies: primary human bronchial epithelial cells; actives raise or lower the signal. The method, boiled down: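 uPAR levels were measured by ELISA after 24 h compound treatment of primary human bronchial epithelial cells, fitted in both directions relative to DMSO. Parallel SRB staining served as the cytotoxicity read-out.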

Read-out in experiment [8]: Interleukin-6 (IL6), IL6 (gene 3569)
Description: BSK_CASM3C_IL6: BioMAP Diversity Plus: CASM3C Assay for Interleukin-6 (IL6) Biomarker Activity for (AID 2283040). The following applies: primary human coronary artery smooth muscle cells; actives raise or lower the signal.

Read-out in experiment [9]: Tissue plasminogen activator (tPA), PLAT (gene 5327)
Description: BSK_BE3C_tPA: BioMAP Diversity Plus: BE3C Assay for Tissue plasminogen activator (tPA) Biomarker Activity (AID 2283041).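 Note: tPA level quantified by ELISA one day after compound addition.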 The following applies: primary human bronchial epithelial cells; actives raise or lower the signal. The method, boiled down:
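tPA measured by ELISA 24 h after dosing human primary bronchial epithelial cells (BE3C system). Changes in either direction were fitted against DMSO. Parallel cultures were stained with SRB to flag overt cytotoxicity.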

Read-out in experiment [10]: Interleukin-8 (IL8), CXCL8 (gene 3576)
Kind of experiment: BSK_CASM3C_IL8: BioMAP Diversity Plus: CASM3C Assay for Interleukin-8 (IL8) Biomarker Activity (AID 2283042).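 Note: IL-8 protein level quantified by ELISA.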 The following applies: primary human coronary artery smooth muscle cells; actives raise or lower the signal.

Read-out in experiment [11]: Human Leukocyte Antigen - DR isotype (HLADR), HLA-DRA (gene 3122)
Description: BSK_CASM3C_HLADR: BioMAP Diversity Plus: CASM3C Assay for Human Leukocyte Antigen - DR isotype (HLADR) Biomarker Activity (AID 2283043).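 Note: cell-surface HLA-DR protein level quantified by ELISA.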 The following applies: primary human coronary artery smooth muscle cells; actives raise or lower the signal.

Read-out in experiment [12]: Macrophage colony-stimulating factor (MCSF), CSF1 (gene 1435)
Kind of experiment: BSK_CASM3C_MCSF: BioMAP Diversity Plus: CASM3C Assay for Macrophage colony-stimulating factor (MCSF) Biomarker Activity (AID 2283044).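 Note: M-CSF protein amount quantified by ELISA after 24 h exposure.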 The following applies: primary human coronary artery smooth muscle cells; actives raise or lower the signal.

Read-out in experiment [13]: Low-density lipoprotein receptor (LDLR), LDLR (gene 3949)
Kind of experiment: BSK_CASM3C_LDLR: BioMAP Diversity Plus: CASM3C Assay for Low-density lipoprotein receptor (LDLR) Biomarker Activity (AID 2283045).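 Note: LDLR protein level on the cell surface quantified by ELISA.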 The following applies: primary human coronary artery smooth muscle cells; actives raise or lower the signal.

Read-out in experiment [14]: Monocyte Chemoattractant Protein-1 (MCP1), CCL2 (gene 6347)
Kind of experiment: BSK_CASM3C_MCP1: BioMAP Diversity Plus: CASM3C Assay for Monocyte Chemoattractant Protein-1 (MCP1) Biomarker Activity (AID 2283046).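 Note: MCP-1 level quantified by ELISA 24 h after dosing.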 The following applies: primary human coronary artery smooth muscle cells; actives raise or lower the signal.

Experiment [15] in a line: BSK_CASM3C_Proliferation: Cell Proliferation Assessment in the BioMAP Diversity Plus: CASM3C Assay (AID 2283047).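 Note: sulforhodamine B total protein stain as relative cell number at 560 nm; sub-confluent cells exposed 48 h before staining; fitted both ways against DMSO so gain or loss of cell number.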 The following applies: primary human coronary artery smooth muscle cells.
Read-out in experiment [16]: Monokine induced gamma interferon (MIG), CXCL9 (gene 4283)
Description: BSK_CASM3C_MIG: BioMAP Diversity Plus: CASM3C Assay for Monokine induced gamma interferon (MIG) Biomarker Activity (AID 2283048).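 Note: MIG protein level measured by ELISA.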 The following applies: primary human coronary artery smooth muscle cells; actives raise or lower the signal.

Read-out in experiment [17]: serum amyloid A (SAA), SAA1 (gene 6288)
Kind of experiment: BSK_CASM3C_SAA: BioMAP Diversity Plus: CASM3C Assay for serum amyloid A (SAA) Biomarker Activity (AID 2283049).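 Note: SAA protein level quantified by ELISA.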 The following applies: primary human coronary artery smooth muscle cells; actives raise or lower the signal.

Experiment [18] is described as follows: BSK_CASM3C_SRB: Viability Assessment in the BioMAP Diversity Plus: CASM3C Assay (AID 2283050). The following applies: primary human coronary artery smooth muscle cells.
Read-out in experiment [19]: Thrombomodulin, THBD (gene 7056)
Kind of experiment: BSK_CASM3C_Thrombomodulin: BioMAP Diversity Plus: CASM3C Assay for Thrombomodulin Biomarker Activity (AID 2283051).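 Note: thrombomodulin protein level measured by ELISA 24 h after dosing.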 The following applies: primary human coronary artery smooth muscle cells; actives raise or lower the signal.

Read-out in experiment [20]: urokinase plasminogen activator (uPA), PLAU (gene 5328)
Description: BSK_BE3C_uPA: BioMAP Diversity Plus: BE3C Assay for urokinase plasminogen activator (uPA) Biomarker Activity (AID 2283038).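 Note: uPA protein level quantified by ELISA in cell cultures; uPA read one day after compound addition.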 The following applies: primary human bronchial epithelial cells; actives raise or lower the signal. The method, boiled down:
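ELISA for uPA on human primary bronchial epithelial cultures 24 h post-treatment, gain or loss against DMSO. Parallel SRB staining (0.1% after 10% TCA fixation, 560 nm) assessed overt cytotoxicity.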

As usually defined, the AC50 is the concentration at which the activity in the assay is half-maximal. Take `CCCCN1C(=O)[C@@H]([C@H](O)C2CCCCC2)NC(=O)C12CCN(Cc1ccc(Oc3ccc(C(=O)O)cc3)cc1)CC2`: the outcome in [1], in [2], in [3], in [4], in experiment [5] and in [6] was inactive. The outcome in experiment [7], in [8], in experiment [9], in experiment [10], in experiment [11] and in experiment [12] was inactive. In addition, the outcome in [14], in experiment [16], in experiment [17], in [18] and in experiment [19] was inactive. Further, the AC50 in experiment [13] is 9.69 µM (active); in [15] it was 18.3 µM (active).
In the case of `CC[C@H](C)C(=O)O[C@H]1C[C@H](O)C=C2C=C[C@H](C)[C@H](CC[C@@H](O)C[C@@H](O)CC(=O)O)[C@H]21`, the outcome in experiment [1], in experiment [2], in experiment [3], in experiment [4], in experiment [5] and in [6] was inactive. Besides, the outcome in experiment [7], in experiment [8], in [9], in experiment [10], in [11] and in experiment [12] was inactive. In addition, the outcome in experiment [13], in experiment [14], in experiment [15], in [16], in [17] and in experiment [18] was inactive. Further, the concentration at half-maximal activity (AC50) in [19] was 15.3 µM (active).
As for `C[C@@H](Oc1ccc(CNC(=O)c2cccnc2Oc2ccc3c(c2)OCO3)c(F)c1)C(=O)O`, the outcome in experiment [1], in experiment [2], in experiment [3], in experiment [4], in experiment [5] and in experiment [6] was inactive. Moreover, the result in [20], in [7], in experiment [8], in experiment [9], in [10] and in experiment [11] was inactive. The outcome in experiment [12], in [13], in experiment [14], in [15], in [16] and in experiment [17] was inactive. Moreover, the outcome in experiment [18] and in experiment [19] was inactive.
For the compound `Cc1ncc([C@@H](CCCCCCc2ccc3c(n2)NCCC3)CC(=O)O)cn1`, the result in experiment [1], in experiment [2], in [3], in experiment [4], in [5] and in experiment [6] was inactive. Also, the result in experiment [7], in [8], in [9], in [10], in [11] and in [12] was inactive. The outcome in experiment [13], in experiment [14], in experiment [16], in experiment [17], in experiment [18] and in experiment [19] was inactive. Also, the AC50 in experiment [15] was 3.97 µM (active).
In the case of `OC(Cn1cncn1)(Cn1cncn1)c1ccc(F)cc1F`, the result in experiment [1], in experiment [2], in [3], in experiment [4], in [5] and in experiment [6] was inactive. Further, the result in experiment [20], in experiment [7], in [8], in [9], in experiment [10] and in experiment [11] was inactive. In addition, the outcome in experiment [12], in experiment [13], in experiment [14], in experiment [15], in [16] and in experiment [17] was inactive. Besides, the outcome in experiment [18] and in [19] was inactive.
As to `CCCC(CCC)C(=O)O`, the outcome in experiment [1], in [2], in [3], in [4], in experiment [5] and in experiment [6] was inactive. Also, the result in experiment [20], in experiment [7], in experiment [8], in [9], in [10] and in experiment [11] was inactive. For the same compound, the outcome in [12], in experiment [13], in experiment [14], in experiment [15], in [16] and in experiment [17] was inactive. In addition, the outcome in experiment [18] and in experiment [19] was inactive.
